Compounds with a hit are over-represented: about 2.7% of the library has one in this group of screens.
SENP8 block-1 = SENP8 protease inhibitors, primary screen, biochemical, luminescence; AID 2540, 2010; Sentrin-specific protease 8 (Homo sapiens), Q96LD8; inhibition, % at 10 µM; 330,000 tested, 1.2% active; purified SENP8, Z-RLRGG-aminoluciferin cleavage; in the data active means inhibition above about 50%
SENP7 block = SENP7 protease inhibitors, primary screen, biochemical, luminescence, uHTS; Sentrin-specific protease 7 (Homo sapiens), Q9BQF6; recombinant SENP7, Z-RLRGG-aminoluciferin luminescence, 40 min; inhibition, % at 5 µM; 330,000 tested, 1.5% active;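 active means inhibition above about 50% at the single test dose, limit read from the data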;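 further: plate controls were DMSO with enzyme for no effect and no enzyme buffer wells for full effect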
SENP6 inh = SENP6 protease inhibitors, primary screen, biochemical, luminescence, uHTS; Sentrin-specific protease 6 (Homo sapiens), Q9GZR1; Recombinant SENP6 catalytic domain, aminoluciferin luminescence; inhibition, % at 10 µM; 330,000 tested, 1.8% active; AID 2599, 2010;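 active means inhibition above about 50% at the single tested dose, limit read from the data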;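 further: plate controls were DMSO wells with enzyme for no effect and DMSO wells lacking enzyme for full effect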
Target sequence (Q9GZR1 628-1112 limits assumed): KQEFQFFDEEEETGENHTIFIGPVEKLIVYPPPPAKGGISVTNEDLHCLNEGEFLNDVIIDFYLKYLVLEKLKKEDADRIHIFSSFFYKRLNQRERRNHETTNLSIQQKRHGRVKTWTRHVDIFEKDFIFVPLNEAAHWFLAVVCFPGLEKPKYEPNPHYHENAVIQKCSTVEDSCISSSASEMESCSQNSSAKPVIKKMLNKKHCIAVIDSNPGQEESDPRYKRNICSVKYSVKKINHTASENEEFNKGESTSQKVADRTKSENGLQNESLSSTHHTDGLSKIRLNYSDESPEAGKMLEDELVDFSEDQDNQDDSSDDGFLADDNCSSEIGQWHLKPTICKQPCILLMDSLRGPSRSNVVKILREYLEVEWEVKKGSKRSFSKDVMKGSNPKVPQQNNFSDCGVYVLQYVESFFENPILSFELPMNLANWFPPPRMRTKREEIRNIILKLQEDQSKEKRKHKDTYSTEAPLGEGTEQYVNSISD
HSP90 inh = HSP90 inhibitors, primary screen, cell lysate, luminescence; Rabbit reticulocyte lysate, luciferase refolding luminescence, 3 h; inhibition, % at 5.6 µM; 290,000 tested, 0.91% active; AID 1789, 2009;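 active means inhibition above the screen-wide mean plus 3 SD, computed separately per campaign, cut at about 16% in these data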;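 further: 0% = DMSO wells and 100% = 60 µM geldanamycin wells; inhibitors lower the luminescence because luciferase stays unfolded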
SENP8 block-2 = human SENP8 protease inhibitors, primary screen, biochemical, fluorescence, Nedd8 protein substrate, uHTS; 360,000 tested, 0.64% active; recombinant SENP8; inhibition, % at 20 µM; in the data active means inhibition mostly above about 40%, no sharp cut-off; inactive means mostly below about 27%
SENP8 inh conf = human SENP8 protease inhibitors, confirmation, biochemical, Nedd8 protein substrate, single concentration | purified SENP8, Nedd8-AMC/pro-Nedd8 cleavage fluorescence, 30 min | AID 624319, 2012 | shares compounds with SENP8 block-2 | inhibition, % at 25 µM | 1,400 tested, 15% active; in the data active means inhibition mostly above about 39%, no sharp cut-off; inactive means mostly below about 34%
Active calls of the source: *; x = not tested or not shown.

SMILES	SENP8 block-1	SENP7 block	SENP6 inh	HSP90 inh	SENP8 block-2	SENP8 inh conf
Cc1cc(N2C(=O)Cc3ccccc3C2=O)ccc1C(C)C	23.2	25.7	47.1	-0.9	77.8*	35.0
Cc1[nH]n2c(=O)cc(-c3ccc([N+](=O)[O-])cc3)nc2c1-c1ccccc1	5.0	0.9	-2.9	3.1	44.2*	19.3
O=C(Nc1c(-c2ccccc2)[nH][nH]c1=O)c1ccco1	x	x	x	x	64.2*	17.6
COc1ccccc1N1CCN(CC(=O)c2c[nH]c3ccccc23)CC1	4.7	0.3	-5.7	1.1	11.2	x
CCn1cc(C(=O)NC2CCCCCC2)c(=O)c2ccc(C)nc21	-5.7	12.8	-9.3	-4.9	0.3	x
COc1ccc(-c2noc(N(C)CC(=O)Nc3cccc(C(F)(F)F)c3)n2)cc1	-7.6	-5.1	-20.9	0.7	42.8*	32.6
O=C(O)c1ccccc1C(=O)Nc1ccc(Nc2ccccc2)cc1	x	x	x	x	12.0	x
O=C(/C=C/c1ccccc1Cl)Nc1ccc2c(c1)C(=O)NC2=O	-7.9	4.9	8.2	-3.2	-382.6	x
Cc1cnc(NC(=O)c2cc3c(C)nn(Cc4ccccc4Cl)c3s2)s1	-4.2	5.9	-7.9	-3.3	-311.5	x
FC(F)(F)c1nnc2ccc(N3CCOCC3)nn12	-10.1	-7.7	-3.7	6.1	18.4	x
Cc1ccc(S(=O)(=O)CCC(=O)OCC(=O)NC(N)=O)cc1	-5.9	-8.2	0.4	-2.6	21.5	x
O=c1c(N2CCOCC2)coc2ccccc12	-1.8	-0.5	-5.9	2.1	-1.2	x
CC(=O)Oc1ccc2occ(C(=O)c3ccccc3)c2c1	31.6	30.8	31.9	x	8.0	x
O=C(Nc1cccnc1)c1ccc(CN2CCc3ccccc3C2)cc1	-8.9	-3.8	-14.1	2.4	50.8*	34.2
O=C(O)/C=C\C(=O)Nc1ccc(N2CCN(c3ccc(F)cc3)CC2)cc1	-7.8	-3.3	3.8	1.9	38.1*	13.7
O=C1CSC(c2c(F)cccc2Cl)N1c1cccc(F)c1 (configuration not stated)	10.2	2.8	3.8	-3.1	44.0*	10.7
O=C(Nc1ccc(Cl)c([N+](=O)[O-])c1)C(Sc1ccccc1)c1ccccc1 (configuration not stated)	-2.9	3.3	-6.0	0.2	7.1	x
CCOC(=O)c1ccc(N2C(=O)Cc3ccccc3C2=O)cc1	4.3	3.9	28.1	-3.8	63.2*	27.4*
Oc1ccc(Br)cc1-c1cc(-c2ccccc2Cl)[nH]n1	-26.2	-11.0	-25.6	0.4	42.1*	16.9
Cc1ccc2oc(=O)c(/C=C(\O)c3sc(C)nc3C)nc2c1	-13.5	-6.4	-2.3	-3.6	16.6	x
Cc1cc(OCC(=O)Nc2ccc(Br)cc2)cc2c1C(=O)CC(C)(C)O2	-7.9	2.4	-7.5	1.4	40.6*	15.8
COC(=O)CNC(c1ccccc1)c1cc(Br)ccc1N (configuration not stated)	2.7	3.0	-1.5	5.9	20.7	x
CCCC(C(=O)NC1CCCC1)N(Cc1ccc(F)cc1)C(=O)c1snc(C(N)=O)c1N (configuration not stated)	14.3	-1.4	34.1	2.5	-319.1	x
Cc1cc(NC(=O)CCC(=O)N(C2CC2)C(C(=O)NC(C)(C)C)c2ccccc2Cl)no1 (configuration not stated)	-2.3	-1.1	3.1	0.1	0.3	x
CCN(CC)c1ccc2nc3ccccc3[n+](CC)c2c1	23.2	19.3	29.0	14.6	13.5	x
SMILES	SENP8 block-1	SENP7 block	SENP6 inh	HSP90 inh	SENP8 block-2	SENP8 inh conf
C#CCn1cnc2c(oc3ccccc32)c1=O	-11.9	9.9	13.9	-2.9	5.9	x
CC(=O)Nc1ccc(NC(=O)COc2cc(O)c3c(c2)OC(C)(C)CC3=O)cc1	-7.9	5.2	-8.1	2.4	40.8*	11.8
CN(C)c1ccc(NC(=O)C2C3C=CC(C3)C2C(=O)O)cc1 (configuration not stated)	-0.1	8.6	26.0	15.2	51.1*	3.7
Cc1ccc(Sc2ncccc2COC(=O)Nc2ccccc2)cc1	-15.3	-1.0	15.0	0.4	40.0*	9.3
COc1cc(O)c(NC(C)=O)c2nonc12	6.9	18.6	16.7	4.0	59.8*	33.0
Cc1cc(C)c(C)c(S(=O)(=O)NCc2ccc(C(=O)N3CCCCC3)cc2)c1C	1.2	-4.8	-5.5	0.4	42.0*	7.5
Cc1ccc(CN2CC(N3CC=CC3)CS2(=O)=O)cc1 (configuration not stated)	x	x	x	x	48.1*	26.0
O=C(NCc1ccccc1)C(Cc1ccccc1)N1C(=O)C2C3CCC(C3)C2C1=O (configuration not stated)	-5.2	-0.5	-8.9	3.5	6.6	x
CCOc1[nH]n(-c2ccccc2)c(=O)c1C=Nc1ccc(Cl)cc1	-5.6	0.0	-11.0	2.4	40.3*	12.4
CCOC(=O)c1ccc(NC(=O)CCN2C(=O)C3CC=CCC3C2=O)cc1 (configuration not stated)	2.0	1.5	-2.0	x	34.3*	6.6
O=c1[nH]nc(-c2ccc(OCc3ccc(Cl)cc3Cl)cc2)o1	-7.8	-1.6	-10.2	5.0	12.3	x
CCn1c(C)cc(C(=O)CSc2nnc(C3CC3)n2C2CC2)c1C	x	x	x	x	15.2	x
CN(C)c1ccc(N=Cc2nc(-c3ccccc3)oc2O)cc1	-11.7	31.5	7.0	-1.9	40.4*	-6.4
Cc1ccccc1NNC(N)=S	-2.4	10.0	2.8	0.9	50.6*	11.4
COc1cc([N+](=O)[O-])cc2sc(NC(C)=O)nc12	-9.7	-1.7	-19.8	7.5	58.6*	12.1
O=C(Nc1ccc2c(c1)OCO2)c1c(F)cccc1F	-6.7	7.7	29.2	4.2	11.5	x
Cc1ccc2c(c1)-c1nc3ccccc3cc1C2=NC1CCCCC1	x	x	x	2.9	8.9	x
O=C(Nc1cccnc1)c1ccc([N+](=O)[O-])s1	2.8	10.2	10.2	x	43.2*	29.9
Cc1cc2c(NC(=O)CC(C)(C)CC(=O)O)cccc2nn1	5.1	8.7	9.7	-3.3	43.7*	6.5
COc1ccc(-c2nc3cc(NC(=O)c4ccc5c(c4)OCO5)ccc3o2)cc1	-0.5	-0.3	2.5	1.7	-275.4	x
COC(=O)c1cccc(N2CCCC2=O)c1	-5.2	0.3	-14.2	2.6	4.1	x
CC(N=C(NS(=O)(=O)c1ccc(Cl)cc1)c1ccccc1)C(=O)O (configuration not stated)	2.2	19.8	0.0	4.8	6.9	x

Source: PubChem (several laboratories)
